This note sets out measurements from PubChem BioAssay (NCI).

The panel holds about 83,000 compounds, 20% with a hit somewhere; the sample as a whole holds those more often.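 Compound tested at a single concentration for 48 hours in 96-well plates; a percent growth value below 10 was scored as active.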 A number with no mark means an inactive call. Calls of active or inactive are those of the source.

Test in all cases: NCI-60 one-dose screen, 48 h (100 = growth as untreated, 0 = no growth, -100 = all killed)
What all share (details): 10 µM unless noted

The subject of assay [1] is NCI-H23 lung.
The subject of assay [2] is NCI-H226 lung.
Assay [3] deals with NCI-H322M lung.
Assay [4] deals with HOP-62 NSCLC.
In assay [5] the test system is NCI-H460 lung.
Assay [6] relates to HOP-92 NSCLC.
Assay [7] concerns NCI-H522 lung.
For assay [8], the system named is A549/ATCC NSCLC.
Assay [9] relates to 786-0 renal.
Assay [10] deals with COLO 205 colon.

`Oc1ccccc1-c1nnc(SCc2ccc(O)c3ncccc23)o1`: the growth in [1] is 23.5%; in assay [2], 67.5%; in assay [3], 64.2%; in assay [4] it was 31.1%; in [5], 5.53% (active); in assay [6], -8.17% (active). In addition, the growth in [7] is 20.7%; in assay [8], 27.5%; in [9], 32.2%; in [10], 113%.
On to `CC[C@H](C)[C@H]1NC(=O)[C@@H]([C@H](O)C(C)C)NC(=O)[C@@H](C)N(C)C(=O)[C@H](C)N(C)C(=O)[C@H](CC(C)C)NC(=O)[C@H](CC(C)C)N(C)C(=O)[C@H](C)N(C)C1=O`, for which the growth in assay [1] was -2.85% (active); in assay [2], -6.15% (active); in assay [3], 5.75% (active); in assay [4], -13.3% (active); in [5] it was 1.46% (active); in assay [6], -3.54% (active). For the same compound, the growth in [7] is 1.44% (active); in assay [8], 0.788% (active); in assay [9] it was 0.205% (active); in assay [10] it was -8.56% (active).
With `O=C1Nc2ccc(Cl)cc2/C1=C/c1ccc(OCc2ccc(Br)cc2F)cc1`, the growth was 98.6% in [1]; 73.5% in [2]; 99.6% in assay [3]; 101% in [4]; 103% in assay [5]; 95% in [6]. Further, the growth in assay [7] was 100%; in assay [8], 102%; in assay [9], 102%; in [10], 103%.
As for `Nc1nc(-c2cccc([N+](=O)[O-])c2)c(N=Nc2ccccc2[N+](=O)[O-])s1`, the growth in assay [1] was 3.8% (active); in assay [2], 4.17% (active); in [3], 76.7%; in assay [4], -36.1% (active); in assay [5], 39.5%; in [6] it was -28.4% (active). For the same compound, the growth is 26.4% in assay [7], 36.1% in assay [8], -66.4% (active) in [9] and 93.7% in assay [10].
Regarding `Cc1ccc(NC(=O)c2ccc(CN3CCN(C)CC3)c(C(F)(F)F)c2)cc1Oc1ccc(-c2[nH]nc3ncnc(N)c23)cc1`, the growth is 90.1% in [1]; 78.4% in assay [2]; 96.2% in [3]; 99.4% in [4]; 93.5% in assay [5]; 103% in assay [6]. Besides, the growth in assay [7] is 84.9%; in [8], 78.6%; in assay [9] it was 70.9%; in [10] it was 52.5%.
With `COc1ccc(Cn2cc3c(c2-c2ccccc2)CCCc2cnoc2-3)cc1`, the growth in assay [1] was 77.6%; in [2], 79%; in assay [3], 76%; in assay [4] it was 63.8%; in assay [5] it was 26.9%; in [6], 72%. Besides, the growth in [7] was 34.9%; in assay [8], 56.6%; in [9] it was 73.3%; in assay [10] it was 40.9%.
For `CCOC(=O)/C(F)=C/C1CC1C1CCCCC1` (stereo not given), the growth is 97.4% in [1]; 104% in assay [2]; 105% in [3]; 122% in assay [4]; 104% in assay [5]; 83.1% in assay [6]. The growth in assay [7] is 103%; in assay [8], 104%; in assay [9], 102%; in assay [10], 110%.
Consider `COc1ccc2c(ccn2C(=O)N2c3ccccc3Sc3ccccc32)c1`, for which the growth in assay [1] was 40.3%; in [2], 51.6%; in assay [3], 52.6%; in assay [4], 35.3%; in [5], 14.2%; in [6], 25.4%. In addition, the growth in [7] was -26.8% (active); in assay [8] it was 43.8%; in [9], 50.1%; in assay [10] it was -33.3% (active).
For the compound `CCOC(=O)C1=C(C)Nc2nc3ccccc3n2C1c1cccc(Br)c1` (stereo not given), the growth was 86.7% in assay [1]; 102% in assay [2]; 97.6% in [3]; 74.3% in assay [4]; 89.2% in assay [5]; 99.3% in [6]. Besides, the growth in [7] is 37.1%; in assay [8], 80.7%; in assay [9] it was 93.5%; in [10], 81.6%.
Regarding `N#C/C(=C\c1ccc(Cl)cc1Cl)C(N)=O`, the growth in assay [1] is 104%; in [2] it was 109%; in [3] it was 100%; in [4], 101%; in assay [5], 106%; in assay [6], 122%. Moreover, the growth is 93.9% in assay [7], 109% in assay [8], 101% in assay [9] and 117% in assay [10].
As to `CCOc1c(C#N)c(Nc2ccc(S(N)(=O)=O)cc2)c(C#N)c2nnc(C)n12`, the growth in assay [1] was 93.5%; in assay [2], 105%; in assay [3], 100%; in assay [4], 104%; in assay [5] it was 111%; in [6], 98%. For the same compound, the growth in [7] is 95.3%; in assay [8], 104%; in assay [9], 110%; in assay [10], 105%.
In the case of `C#C[C@]1(O)CC[C@H]2[C@@H]3CC=C4c5sc(Nc6ccncc6)nc5CC[C@]4(C)[C@H]3CC[C@@]21C`, the growth was 2.43% (active) in [1]; -4.76% (active) in assay [2]; 31.7% in assay [3]; -42.3% (active) in assay [4]; 4.53% (active) in assay [5]; 4.3% (active) in [6]. The growth is -37% (active) in [7], -14.7% (active) in assay [8], -60.2% (active) in assay [9] and -46.9% (active) in [10].
On to `COc1ccc([C@@H]2[C@@H](O)C(=O)N2c2cc(OC)c(OC)c(OC)c2)cc1`, for which the growth in [1] was 25.6%; in assay [2] it was -7.75% (active); in assay [3], 43.1%; in [4], 22.7%; in assay [5] it was 3.07% (active); in [6], -1.78% (active). Further, the growth was -21.2% (active) in assay [7], 23.3% in [8], 19.2% in [9] and -78.7% (active) in [10].
